Cruzain noTriton – blocks cruzain activity in detergent-free assay; P25779; purified cruzain, Z-FR-AMC fluorescence, no detergent; Potency, µM, without a hit: max response, negative = inhibition, usual class: inhibitors; hit rate 2.3% among 200,000;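 further: plate controls were enzyme without inhibitor for no effect and buffer without enzyme for full effect; nearly all actives have a fitted effect of over 40% in size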
Target sequence (P25779 123-467 limits assumed): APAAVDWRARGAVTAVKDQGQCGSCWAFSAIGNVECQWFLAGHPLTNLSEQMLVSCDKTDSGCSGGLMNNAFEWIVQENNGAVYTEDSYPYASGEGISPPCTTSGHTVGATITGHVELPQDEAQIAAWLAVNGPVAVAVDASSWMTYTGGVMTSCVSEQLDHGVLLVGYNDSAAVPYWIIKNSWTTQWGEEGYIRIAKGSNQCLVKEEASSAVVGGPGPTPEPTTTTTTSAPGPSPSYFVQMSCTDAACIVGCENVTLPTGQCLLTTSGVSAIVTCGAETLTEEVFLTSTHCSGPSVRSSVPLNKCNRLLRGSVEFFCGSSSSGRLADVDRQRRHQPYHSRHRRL
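Purified cruzain at 1.5 nM, pre-incubated 15 min with compound at room temperature in 100 mM sodium acetate pH 5.5, 5 mM DTT, 0.00005% Triton X-100. Reaction started with 2 uM Z-FR-AMC; AMC fluorescence increase over 60 s gives rate.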
Cruzain Triton – blocks cruzain activity in presence of Triton detergent; P25779; purified cruzain, Z-FR-AMC fluorescence, 0.01% Triton; Potency, µM, inactives show max response, negative = inhibition, actives largely listed as inhibitors; hit rate 0.43% among 200,000; AID 1478;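 further: plate controls were neutral wells for no effect and buffer without enzyme for full effect; nearly all actives have a fitted effect of over 40% in size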
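Detergent-containing arm of a paired screen for aggregation-based inhibition: 0.01% Triton X-100 present. Cruzain at 1.5 nM cleaved 2 uM Z-FR-AMC at pH 5.5 with 5 mM DTT; AMC fluorescence gain over 60 s measured activity.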
Numbers without * were called inactive; ? = inconclusive; ! = not active in a repeat. Rows were chosen to be rich in hits. Some 2.4% of all compounds tested hit in one or more screens of this group. The call rests on the fitted dose curve; in most records, active means well fitted curve in the direction sought with a large enough effect; inconclusive means small, poorly fitted or top-dose-only effect, or another doubt; inactive means no such curve, though single readings can be large; an effect the other way counts as inactive or inconclusive. Potency means the concentration at half of the fitted maximal effect.

SMILES | Cruzain noTriton | Cruzain Triton
COc1cccc(-c2csc(-c3c(N)c(C(=O)c4ccc5c(c4)OCO5)n4ccccc34)n2)c1 | 3.16µM* | -2.1%
Clc1ccc(-c2nnc3sc(-c4ccc(Br)o4)nn23)c(Cl)c1 | 20µM* | -0.6%
O=C(CSc1nnc(-c2ccc(F)cc2)c2ccccc12)Nc1ccccc1Cl | 15.8µM* | -4.9%
Cc1ccc(C)c(N2CCN(C(=O)c3cc4cc5ccc(C)cc5nc4s3)CC2)c1 | 12.3% | 0.8%
O=C(NC(=S)Nc1ccc2c(c1)C(=O)c1ccccc1C2=O)c1ccc(F)cc1 | 3.98µM* | 0.4%
O=C(CSc1nc2c([nH]c3ccccc32)c(=O)n1-c1ccccc1F)Nc1cccc(Cl)c1 | 12.6µM* | -0.2%
COc1ccc(N2CCN(C(=O)CCS(=O)(=O)c3cc4c(cc3Cl)NC(=O)CO4)CC2)cc1 | -3.4% | -1.9%
Cc1ccc(-n2ncc3c(N4CCCCC4)ncnc32)cc1 | -13.8% | -0.4%
Cc1ccc(C(=O)Nc2nc(-c3nnn(-c4cccc(Cl)c4C)c3C)ns2)cc1C | ? | -1.5%
O=C(O)CCC(=O)Nc1cccc(C(=O)Nc2cccc(Cl)c2)c1 | 7.5% | -0.1%
O=C(CSCc1nc2ccccc2[nH]1)Nc1ccc2ccccc2c1 | ? | -22.0%
CN(C(=O)c1ccc2c(c1)N(Cc1ccccc1F)C(=O)c1ccccc1S2)C1CCCCC1 | ? | -4.7%
Cn1nccc1C(=O)OCC(=O)Nc1nc(-c2ccccc2)cs1 | -5.9% | -8.2%
Cc1ccc(OCCSc2nnc(NC(=O)c3ccco3)s2)cc1 | 25.1µM* | 3.7%
Cc1ccc(O)c(C(=O)c2cc(C(=O)NCCc3ccccc3)c(=O)n(CCc3ccccc3)c2)c1 | 25.1µM* | -5.0%
O=C(CNC(=O)c1ccccc1)OCc1nc2ccccc2s1 | 12.6µM* | 25.1µM*
CN1CCN(c2ncc3nc(CCc4ccccc4)c(=O)n(CCC#N)c3n2)CC1 | -23.6% | -26.4%
COc1ccc(C)cc1NC(=O)CN(c1cc(C(F)(F)F)ccc1Cl)S(C)(=O)=O | 24.5% | -9.8%
O=C(NCc1ccc(-c2nc3ccccc3s2)cc1)c1cc2ccccc2o1 | 12.6µM* | -2.7%
COc1ccc(NC(=O)CSc2nnc(N)s2)cc1 | -3.0% | -0.2%
COc1ccc(N/N=C(/C)c2cnnc(-c3ccccc3)n2)cc1 | 15.8µM* | -14.7%
O=C(c1ccc2c(c1)N(Cc1cccc(Cl)c1)C(=O)c1ccccc1S2=O)N1CCN(c2cccc(C(F)(F)F)c2)CC1 (stereo not drawn) | 25.1µM* | -2.6%
COc1ccc(Cn2c(O)c(C=Nc3ccc(OC)cc3)c3ccccc3c2=O)cc1 | 12.6µM* | -2.9%
Cc1cc(C)cc(NCc2cc(=O)oc3cc(-c4ccccc4)c(O)cc23)c1 | ? | 1.3%
Cc1cc(C)c(Cn2c(CCNC(=O)c3ccco3)nc3ccccc32)c(C)c1 | 5.0% | ?
SMILES | Cruzain noTriton | Cruzain Triton
COc1ccc(-c2cc(C(=O)Nc3cccc(O)c3)on2)cc1OC | 1.8% | -10.7%
O=C(NC(=S)Nc1cccc([N+](=O)[O-])c1)c1ccco1 | -1.2% | -1.0%
COc1ccc(CC(=O)Nc2nc(-c3cccc([N+](=O)[O-])c3)cs2)cc1 | 20µM* | 1.1%
CC1(C)CC2CC(C)(CN2C(=O)COC(=O)CNC(=O)c2ccc(Cl)c(Cl)c2)C1 (stereo not drawn) | 7.94µM* | 7.94µM*
Cc1ccc(NC(=O)CSc2nccn2C2CCCC2)cc1Cl | ? | -4.6%
Cn1cc(Cl)c(C(=O)OCC(=O)Nc2nc(-c3ccc(Br)cc3)cs2)n1 | 31.6µM* | -5.7%
CNc1ncncc1-c1ccccc1C | 3.1% | 1.5%
Cc1cc(C)c(NC(=O)C2CCCN(C(=O)c3cnn(-c4ccccc4)c3-n3cccc3)C2)c(C)c1 (stereo not drawn) | ? | -2.3%
CCOC(=O)c1c(C)[nH]c(C(=O)COC(=O)CCC2CCCC2)c1C | 15.8µM* | 8.1%
O=C(Nc1noc2ccccc12)c1cccc(Cl)c1Cl | 25.1µM* | -4.5%
N#C/C(=C\c1c(Oc2ccc(Br)cc2)nc2ccccn2c1=O)c1nc2ccccc2s1 | -16.7% | -17.1%
CS(=O)(=O)N1CCN(c2nc(-c3ccc(F)cc3)cs2)CC1 | -1.4% | -2.2%
Cc1cc2oc(=O)cc(CN3CCN(C/C=C/c4ccccc4)CC3)c2cc1O | -20.8% | -0.8%
Cc1cc(=O)n(Cc2cccc(Cl)c2)c2c1c(C)nn2C | ? | -6.0%
N#Cc1ccccc1NC(=O)c1cc2c(=O)n3ccccc3nc2s1 | 4.4% | -3.9%
CCOc1ccc(Br)cc1S(=O)(=O)Nc1ccc(NC(=O)c2ccccc2C)cc1 | ? | -2.2%
CN(C)c1ccc(C(CNC(=O)c2ccc(C#N)cc2)c2c[nH]c3ccccc23)cc1 (stereo not drawn) | ? | -10.7%
CCOc1ccc2nc(NC(=O)c3cccc(-c4cc5ccccc5oc4=O)c3)sc2c1 | 12.6µM* | -2.3%
O=c1c2ccccc2nnn1CSc1nnc(-c2cccs2)n1Cc1ccccc1 | -11.6% | -1.6%
COc1ccc(CCNC(=O)CCc2c(C)c3cc4c(C)c(C)oc4cc3oc2=O)cc1 | 5.3% | -1.6%
CC(C)c1ccc(S(=O)(=O)/N=C2/C=C(Sc3ncn[nH]3)C(=O)c3ccccc32)cc1 | 12.6µM* | -14.2%
C[C@@]12CCC(=O)C=C1CC[C@H]1C2[C@@H](O)C[C@]2(C)[C@@H]1CC[C@@]2(O)C(=O)CO (stereo partly drawn) | -4.0% | 2.7%
CSCCC(NC(=O)c1ccc([N+](=O)[O-])cc1Cl)C(=O)OCC(=O)C12CC3CC(CC(C3)C1)C2 (stereo not drawn) | 25.1µM* | 28.2µM*
O=C(CSc1nc2c([nH]c3ccccc32)c(=O)n1-c1ccc(F)cc1)Nc1ccc2c(c1)OCO2 | 1.3% | -1.3%
COc1ccc(NC(=O)C(CC(C)C)NS(=O)(=O)c2ccc3c(c2)oc(=O)n3C)cc1Cl (stereo not drawn) | -4.2% | 2.7%
SMILES | Cruzain noTriton | Cruzain Triton
CC12CCC(C(=O)N(CSC(=S)N/N=C\c3ccccc3O)C1=O)C2(C)C (stereo not drawn) | ? | -19.1%
COC(=O)c1ccc(C(C(=O)NC2CCCCC2)N(CCc2ccccc2)C(=O)Cc2cccs2)cc1 (stereo not drawn) | 12.6µM* | 0.1%
CN(C)c1ccc(/C=C/C=C2/SC(=S)N(c3ccccc3)C2=O)cc1 | 7.94µM* | -2.9%
COc1ccc(/C=C2/N=C(SCC(=O)Nc3cc(C)on3)N(c3ccccc3)C2=O)cc1 | 22.5% | 3.2%
O=C(O)CSc1nnnn1-c1ccc2c(c1)OCCO2 | -4.8% | -7.7%
NCc1ccc(-c2nc3ccccc3o2)cc1 | 12.6µM* | -2.3%
O=C(NCc1ccc(Cl)cc1)c1ccc(NC(=O)N2CC3CCCN3c3ccccc32)cc1 (stereo not drawn) | ? | -7.5%
CO[C@]1(C2=NCCN2)COc2ccccc2O1 | -2.5% | 0.7%
O=c1cnc2cnc(Oc3ccccc3)nc2n1C1CC1 | -20.9% | -1.0%
CCCCC(=O)N1CCc2cc(OC)c(OC)cc2C1COc1ccc(C(=O)OCC)cc1 (stereo not drawn) | ? | 0.1%
COc1ccc(/C=C/C(=O)/C=C/c2ccc(OC)cc2OC)c(OC)c1 | 3.16µM* | 5.6%
COc1ccc(F)cc1S(=O)(=O)NCCc1c(C)[nH]c2c(Cl)cccc12 | 7.6% | -14.1%
CC(=O)Nc1ccc(NC(=O)c2cc3c(=O)n(Cc4cccnc4)ccc3nc2C)cc1 | -2.5% | -5.0%
CCc1ccc(N2C(=O)CSC23C(=O)N(Cc2cccc(F)c2)c2ccccc23)cc1 (stereo not drawn) | -3.9% | 0.4%
Cc1cc(Cl)ccc1OCC(=O)N[C@@H](Cc1ccccc1)c1nc2ccccc2[nH]1 | -16.7% | -0.4%
Cc1c(O)nc(SCC(=O)Nc2ccc3c4c(cccc24)CC3)n(-c2ccccc2)c1=O | ? | -23.2%
COc1ccc2[nH]cc(CCNc3ncncc3-c3ccc4c(c3)OCO4)c2c1 | -4.6% | -3.5%
CCCCC(=O)Nc1nnc(S(=O)(=O)N(C)Cc2ccccc2)s1 | 0.5% | -2.0%

Compound activity (PubChem)
